Results as given in PubChem BioAssay (NCI).
This is part of a sample that, as a whole, favours compounds with a hit. Of some 83,000 tested, about 20% had one in any assay.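 Results are percent growth after 48 hours of single-concentration exposure. 100 means growth as in untreated cells, lower positive values show inhibition; negative values down to -100 show cell death.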 Unmarked numbers belong to inactive results. Activity calls are given as the source filed them. The calls were made as follows: active = growth percent below 10; inactive = the rest.

Tests used:
Assay in all cases: NCI-60 one-dose screen, 48 h (100 = growth as untreated, 0 = no growth, -100 = all killed)
Settings in all cases: 10 µM unless noted
DU-145 prostate = system: DU-145 prostate
K-562 leukemia = system: K-562 leukemia
MALME-3M melanoma = system: MALME-3M melanoma
MDA-MB-231 breast = system: MDA-MB-231 breast
RXF 393 renal = system: RXF 393 renal
SF-268 CNS = system: SF-268 CNS
SF-295 CNS = system: SF-295 CNS
SF-539 CNS = system: SF-539 CNS
UACC-257 melanoma = system: UACC-257 melanoma
M14 melanoma = system: M14 melanoma

Compound | growth (DU-145 prostate) | growth (K-562 leukemia) | growth (MALME-3M melanoma) | growth (MDA-MB-231 breast) | growth (RXF 393 renal) | growth (SF-268 CNS) | growth (SF-295 CNS) | growth (SF-539 CNS) | growth (UACC-257 melanoma) | growth (M14 melanoma)
C#CCOC(=O)[C@]1(C)CCC[C@]2(C)[C@H]3C[C@H]4C(C(C)C)=C[C@]3(CC[C@H]21)[C@@H]1C(=O)CCC(=O)[C@@H]14 | 102% | 77.2% | 110% | 74.6% | 86% | 99.2% | 83.7% | 84% | 92.3% | 91.9%
NS(=O)(=O)c1ccc(-n2ncc(NC(=O)Nc3ccc(S(=O)(=O)Nc4nccs4)cc3)c2-c2ccccc2)cc1 | 109% | 96.1% | 97.2% | 112% | 120% | 101% | 99.3% | 98.2% | 104% | 95.8%
Cc1c(Br)cccc1NC(=O)c1sc2nc3c(cc2c1N)CN(Cc1ccccc1)CC3 | 17.8% | 7.49% (active) | 32.8% | 22.7% | 6.25% (active) | 31.7% | 18.8% | -4.32% (active) | 67.7% | 0.627% (active)
Cc1c(Cl)cccc1NC(=O)c1sc2nc3c(cc2c1N)COCC3 | 33% | 13% | 59.4% | 49% | 13.1% | 47.4% | 12.9% | 11.4% | 47.3% | 10.8%
Cc1nc2sc(C(=O)Nc3cccc(Cl)c3C)c(N)c2cc1C(C)O (stereo not given) | 20% | 7.36% (active) | 71% | 47.5% | 3.16% (active) | 47.9% | 15% | -12.5% (active) | 46.9% | 23.4%
COc1ccc(-c2nnc(N3CCN(C(=O)CN4CCN(c5ccccc5)CC4)CC3)nc2-c2ccc(OC)cc2)cc1 | 57.8% | 4.73% (active) | 34.2% | 65.1% | -9.53% (active) | 52.8% | -23% (active) | 46.6% | 31.2% | 49%
CC1=C(CCCOC(=O)NCCCl)C2=C(C)C3(CC3)[C@@](C)(O)C(=O)C2=C1 | 12.4% | 85.9% | 34.6% | 44.8% | -69.2% (active) | 14.1% | 1.44% (active) | 42.6% | 48.5% | 17.9%
C#C[C@@]1(O)[C@@H](CO)O[C@@H](n2cc(F)c3c(N)ncnc32)[C@@H]1O | 2.84% (active) | 9.21% (active) | -30.2% (active) | -14.8% (active) | -36.8% (active) | 15.9% | -23% (active) | 0.929% (active) | 2.98% (active) | -42% (active)
Cc1[nH]c2ncnc(Oc3ccc(NC(=O)Nc4ccc(Cl)c(C(F)(F)F)c4)cc3)c2c1C | 66.4% | 26.6% | 61.6% | 44.6% | 74.3% | 53% | 62.4% | 56% | 64.2% | 52.1%
OCCNc1nc(NCCO)nc(Nc2ccc(C3=NN(c4cc(Cl)cc(Cl)c4)C(c4ccccc4)C3)cc2)n1 (stereo not given) | 45.8% | 18.4% | 59.2% | 42.1% | 11% | 50.8% | 10% | 38% | 91.2% | 46.2%
S=C(Nc1ccccc1)c1ccccn1 | 120% | 99.7% | 114% | 102% | 128% | 105% | 114% | 91.1% | 31.3% | 90.6%
CN(C)C1=NCCN1 | 108% | 95.6% | 97.2% | 105% | 108% | 104% | 101% | 104% | 103% | 95.7%
C=C(C)[C@@H]1CC[C@]2(C(=O)OCCOCCOCC[P+](c3ccccc3)(c3ccccc3)c3ccccc3)CC[C@]3(C)[C@H](CC[C@@H]4[C@@]5(C)CC[C@H](OC(C)=O)C(C)(C)[C@@H]5CC[C@]43C)[C@@H]12 | -91.1% (active) | -74.3% (active) | -85.1% (active) | -91.3% (active) | -90.4% (active) | -74.7% (active) | -92% (active) | -90.9% (active) | -83.4% (active) | -83.1% (active)
O=C(CCc1nnco1)c1nc2ccc([N+](=O)[O-])cc2[nH]1 | 107% | 113% | 105% | 90.5% | 117% | 102% | 102% | 104% | 112% | 103%
Nc1ccccc1NC(=O)c1ccc(CSc2nc(N3CCOCC3)c3cccn3n2)cc1 | 9.93% (active) | 5.46% (active) | 30.9% | 18.8% | -6.46% (active) | 4.84% (active) | 2.8% (active) | 15.2% | -3.3% (active) | 5.11% (active)
O=C1C(=O)c2c(nc3ccc(Br)cn23)-c2ccccc21 | -100% (active) | -59.8% (active) | -97.9% (active) | -20.1% (active) | -94.1% (active) | -71.7% (active) | -100% (active) | -99.1% (active) | -99% (active) | -92.9% (active)
COCCc1n(Cc2ccc3ccccc3c2)c2ccccc2[n+]1Cc1ccc2ccccc2c1 | 2.65% (active) | -67.8% (active) | -69.5% (active) | -74.7% (active) | -44.3% (active) | -58.4% (active) | -32.7% (active) | -8.99% (active) | -29.3% (active) | -72.2% (active)
CN1CCN(C(=O)[C@@]2(C)CC[C@]3(C)CC[C@]4(C)C(=CC[C@@H]5[C@@]6(C)CC[C@H](OC(=O)c7cccnc7)C(C)(C)[C@@H]6CC[C@]54C)[C@@H]3C2)CC1 | 78.7% | -24.1% (active) | 60.2% | 48.4% | 60.3% | 85.4% | 67.8% | 59.8% | 58.6% | 80.7%
C#C[C@@]1(O)[C@@H](CO)O[C@@H](n2cc(Cl)c3c(N)ncnc32)[C@@H]1O | 4.44% (active) | 4.99% (active) | -19.5% (active) | -6.34% (active) | -33.4% (active) | 15.3% | -26.8% (active) | -54.3% (active) | 40.9% | -25.8% (active)
CC(/C=C/c1ccccc1)=N/NC(=O)c1ccncc1 | 112% | 100% | 89.5% | 105% | 113% | 102% | 109% | 105% | 89.8% | 101%
CCN1CCN(Cc2ccc(NC(=O)c3cccc(C#Cc4cccc5[nH]nc(N)c45)c3)cc2C(F)(F)F)CC1 | -70% (active) | -43.8% (active) | -71.4% (active) | -85% (active) | -92% (active) | -41.5% (active) | -88.4% (active) | -98% (active) | -75.7% (active) | -83.5% (active)
O=C1c2ccccc2C(=O)c2c1oc1c2c(=O)[nH]c2ccc(Cl)cc21 | -45.4% (active) | 12.9% | -51.7% (active) | -42.2% (active) | -46.3% (active) | -31.7% (active) | -1.34% (active) | -28% (active) | 18.8% | 10.4%
